PubChem BioAssay (NCI)
The panel holds about 79,000 compounds, 15% with a hit somewhere; the sample as a whole holds those more often. Calls of active or inactive are those of the source. No stated cut-off is given here; in the data, active means growth inhibition above about 70%; inactive means the rest.

Tests used:
[1] = NCI Yeast Anticancer Drug Screen. Data for the mec2-1 strain (AID 157); details: S. cerevisiae mec2-1 strain, active compounds read high
Method in brief: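 Growth inhibition is read against vehicle-treated controls after compound exposure of the mec2-1 yeast strain, which is defective in DNA damage repair or cell cycle control.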

[2] = NCI Yeast Anticancer Drug Screen. Data for the rad14 strain (AID 159);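 further: 0% = growth of vehicle-treated control cultures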; details: S. cerevisiae rad14 strain growth inhibition, active compounds read high
Method in brief: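 Compound-treated yeast with a defined DNA-repair lesion; growth inhibition normalised to vehicle-treated cultures.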

[3] = NCI Yeast Anticancer Drug Screen. Data for the sgs1 mgt1 strain (AID 161);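 further: 0% = growth of cultures given vehicle only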; details: S. cerevisiae sgs1 mgt1 strain, active compounds read high
Method in brief: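 Percent growth inhibition was derived by comparing compound-exposed mutant yeast with vehicle-exposed cultures. The strain carries alterations in DNA damage repair.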

[4] = NCI Yeast Anticancer Drug Screen. Data for the CLN2oe strain (AID 163);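 further: 0% = growth of vehicle-only control cultures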; details: S. cerevisiae CLN2oe strain, active compounds read high
Method in brief: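 Compound-treated yeast; growth vs vehicle ctrl = % inhibition. Genetically altered strain (cell-cycle control).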

[5] = NCI Yeast Anticancer Drug Screen. Data for the cln2 rad14 strain (AID 165);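 further: 0% = growth equal to vehicle treated cultures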; details: S. cerevisiae cln2 rad14 strain, active compounds read high
Method in brief: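 Growth inhibition, relative to vehicle-treated controls, is the read-out. The test organism is a yeast strain with defined genetic alterations, cln2 rad14.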

[6] = NCI Yeast Anticancer Drug Screen. Data for the bub3 strain (AID 167); details: S. cerevisiae bub3 mutant strain, active compounds read high
Method in brief: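 Growth of a checkpoint-deficient yeast mutant is measured after compound exposure. Values represent inhibition relative to vehicle.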

[7] = NCI Yeast Anticancer Drug Screen. Data for the mlh1 strain (AID 171);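 further: 0% = growth of vehicle-treated control cultures of the same strain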; details: S. cerevisiae mlh1 strain growth inhibition, active compounds read high
Method in brief: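 Compounds are applied to a genetically altered yeast strain, and its growth is compared with that of vehicle-treated cultures to give percent inhibition.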

[8] = NCI Yeast Anticancer Drug Screen. Data for the sgs1 strain (AID 173);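 further: 0% = growth of vehicle-only control cultures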; details: S. cerevisiae sgs1 mutant, active compounds read high
Method in brief: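 Compounds applied to genetically altered yeast; growth compared with vehicle-treated cultures to give % inhibition.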

[9] = NCI Yeast Anticancer Drug Screen. Data for the mlh1 rad18 strain (AID 175); details: S. cerevisiae mlh1 rad18 strain growth inhibition, active compounds read high
Method in brief: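 Cells of a genetically altered yeast strain, deficient in DNA damage repair, were treated with compound. Their growth was then compared with that of vehicle-treated cultures to give inhibition.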

[10] = NCI Yeast Anticancer Drug Screen. Data for the rad18 strain (AID 177); details: S. cerevisiae rad18 mutant growth inhibition, active compounds read high
Method in brief: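 Compounds are applied to a repair-deficient yeast strain, and growth is compared with that of vehicle-treated cultures to give percent inhibition.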

[11] = NCI Yeast Anticancer Drug Screen. Data for the wt1 strain (AID 149);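 further: 0% = growth of vehicle-treated wt1 cultures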; details: S. cerevisiae wt1 strain (SPY 50644) growth inhibition, active compounds read high
Method in brief: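 Readout: yeast growth inhibition, normalised to vehicle controls, in the wt1 strain exposed to test compounds.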

[12] = NCI Yeast Anticancer Drug Screen. Data for the rad50EPP+ strain (AID 151);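 further: 0% = growth of vehicle-treated control cultures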; details: S. cerevisiae rad50 mutant strain, active compounds read high
Method in brief: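 rad50EPP+ yeast treated with test compounds. Readout: growth vs vehicle control.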

[13] = NCI Yeast Anticancer Drug Screen. Data for the mgt1 strain (AID 153); details: S. cerevisiae mgt1 mutant growth inhibition, active compounds read high
Method in brief: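 Growth inhibition relative to vehicle controls was scored for the mgt1 yeast strain after compound exposure.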

[14] = NCI Yeast Anticancer Drug Screen. Data for the rad50 strain (AID 155);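 further: 0% = growth of vehicle-only cultures of the same strain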; details: S. cerevisiae rad50 strain growth inhibition, active compounds read high
Method in brief: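 Compounds were tested on a yeast strain with an engineered DNA damage repair alteration; the reported value is growth inhibition normalised to vehicle treatment.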

[15] = NCI Yeast Anticancer Drug Screen. Data for the wt2 strain (AID 169);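 further: 0% = growth of vehicle-treated yeast cultures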; details: S. cerevisiae wt2 strain growth inhibition, active compounds read high
Method in brief: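 Compound exposure of yeast; growth compared with vehicle controls; inhibition reported.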

[16] = at 5.0 µM (retest, dose inferred, filed as 0.5)
[17] = at 50.0 µM (retest, dose inferred, filed as 5.0)

Measured: growth inhibition

O=C(C#Cc1ccccc1)Nc1ccccc1
active: [1]; at 100.0 µM 80% | [2]; at 100.0 µM 97% | [4]; at 100.0 µM 94% | [6]; at 100.0 µM 97% | [7]; at 33.0 µM 72% | [7]; at 100.0 µM 98% | [8]; at 33.0 µM 88% | [8]; at 100.0 µM 99% | [10]; at 100.0 µM 94%
inactive: [2]; at 1.2 µM -3% | [2]; at 3.7 µM -9% | [2]; at 11.0 µM 4% | [2]; at 33.0 µM 67% | [3]; [16] -57% | [3]; [17] 67% | [3]; at 50.0 µM 64.7% | [4]; at 1.2 µM -10% | [4]; at 3.7 µM -13% | [4]; at 11.0 µM -14% | [4]; at 33.0 µM -5% | [5]; [16] -64% | [5]; [17] -42% | [5]; at 50.0 µM -13.2% | [6]; at 1.2 µM -10% | [6]; at 3.7 µM -7% | [6]; [16] -74% | [6]; at 11.0 µM -7% | [6]; at 33.0 µM 24% | [6]; [17] -6% | [6]; at 50.0 µM 15.4% | [7]; at 1.2 µM -15% | [7]; at 3.7 µM -12% | [7]; at 11.0 µM -9% | [8]; at 1.2 µM -9% | [8]; at 3.7 µM -3% | [8]; at 11.0 µM 33% | [9]; [16] -149% | [9]; [17] -10% | [9]; at 50.0 µM 38.9% | [10]; at 1.2 µM -9% | [10]; at 3.7 µM -12% | [10]; at 11.0 µM -9% | [10]; at 33.0 µM 8%

COc1ccc(C(OCC2OC(n3cnc4c(=O)n(Cc5ccccc5[N+](=O)[O-])nnc43)C(O)C2O)(c2ccccc2)c2ccc(OC)cc2)cc1 (stereo unspecified)
inactive: [11]; at 1.2 µM -18% | [11]; at 3.7 µM -11% | [11]; at 11.0 µM -2% | [11]; at 33.0 µM -4% | [11]; at 100.0 µM -2% | [12]; at 1.2 µM 8% | [12]; at 3.7 µM 8% | [12]; at 11.0 µM -5% | [12]; at 33.0 µM -7% | [12]; at 100.0 µM -15% | [13]; at 1.2 µM 9% | [13]; at 3.7 µM 5% | [13]; at 11.0 µM 20% | [13]; at 33.0 µM 25% | [13]; at 100.0 µM 20% | [14]; at 1.2 µM 22% | [14]; at 3.7 µM 24% | [14]; [16] 17% | [14]; at 11.0 µM 26% | [14]; at 33.0 µM 18% | [14]; [17] 35% | [14]; at 100.0 µM 17% | [1]; at 1.2 µM 14% | [1]; at 3.7 µM 13% | [1]; [16] 14% | [1]; at 11.0 µM 15% | [1]; at 33.0 µM 22% | [1]; [17] 33% | [1]; at 100.0 µM 9% | [2]; at 1.2 µM -23% | [2]; at 3.7 µM -22% | [2]; at 11.0 µM -25% | [2]; at 33.0 µM -28% | [2]; at 100.0 µM -31% | [3]; [16] 0% | [4]; at 1.2 µM 9% | [4]; at 3.7 µM -4% | [4]; at 11.0 µM -7% | [4]; at 33.0 µM 11% | [4]; at 100.0 µM -3% | [5]; [16] 2% | [6]; at 1.2 µM 32% | [6]; at 3.7 µM 26% | [6]; [16] 7% | [6]; at 11.0 µM 23% | [6]; at 33.0 µM 26% | [6]; at 100.0 µM 14% | [15]; at 1.2 µM 1% | [15]; at 3.7 µM -4% | [15]; at 11.0 µM 6% | [15]; at 33.0 µM 13% | [15]; at 100.0 µM 6% | [7]; at 1.2 µM -8% | [7]; at 3.7 µM -2% | [7]; at 11.0 µM -2% | [7]; at 33.0 µM 3% | [7]; at 100.0 µM -4% | [8]; at 1.2 µM -10% | [8]; at 3.7 µM -20% | [8]; at 11.0 µM -10% | [8]; at 33.0 µM -5% | [8]; at 100.0 µM 8% | [9]; [16] 21% | [9]; [17] 23% | [10]; at 1.2 µM 28% | [10]; at 3.7 µM 27% | [10]; at 11.0 µM 33% | [10]; at 33.0 µM 37% | [10]; at 100.0 µM 32%
active: [14]; at 50.0 µM 89.2% | [1]; at 50.0 µM 91.4% | [3]; [17] 97% | [3]; at 50.0 µM 91.6% | [5]; [17] 88% | [5]; at 50.0 µM 88.7% | [6]; [17] 96% | [6]; at 50.0 µM 89.4% | [9]; at 50.0 µM 89.5%

Cc1ccc([N+](=O)[O-])c2c(NCCC[N+](C)(C)[O-])c3ccccc3nc12
active: [14]; at 100.0 µM 81% | [1]; at 100.0 µM 82% | [2]; at 33.0 µM 91% | [2]; at 100.0 µM 96% | [5]; [17] 91% | [5]; at 50.0 µM 77.8% | [8]; at 100.0 µM 81% | [9]; [17] 82% | [10]; at 3.7 µM 76% | [10]; at 11.0 µM 90% | [10]; at 33.0 µM 94% | [10]; at 100.0 µM 94%
inactive: [11]; at 1.2 µM -5% | [11]; at 3.7 µM 0% | [11]; at 11.0 µM 2% | [11]; at 33.0 µM 2% | [11]; at 100.0 µM 2% | [12]; at 1.2 µM -9% | [12]; at 3.7 µM -10% | [12]; at 11.0 µM -6% | [12]; at 33.0 µM 8% | [12]; at 100.0 µM 54% | [14]; at 1.2 µM 4% | [14]; at 3.7 µM 7% | [14]; [16] -16% | [14]; at 11.0 µM 3% | [14]; at 33.0 µM 38% | [14]; [17] 44% | [14]; at 50.0 µM 61.2% | [1]; at 1.2 µM -15% | [1]; at 3.7 µM -10% | [1]; [16] 11% | [1]; at 11.0 µM -14% | [1]; at 33.0 µM -1% | [1]; [17] 64% | [1]; at 50.0 µM 1.6% | [2]; at 1.2 µM 11% | [2]; at 3.7 µM 15% | [2]; at 11.0 µM 43% | [3]; [16] 6% | [3]; [17] 62% | [3]; at 50.0 µM 56.8% | [4]; at 1.2 µM -16% | [4]; at 3.7 µM -9% | [4]; at 11.0 µM -17% | [4]; at 33.0 µM -21% | [4]; at 100.0 µM 10% | [5]; [16] 18% | [15]; at 1.2 µM 0% | [15]; at 3.7 µM -4% | [15]; at 11.0 µM 4% | [15]; at 33.0 µM 8% | [15]; at 100.0 µM 10% | [7]; at 1.2 µM 26% | [7]; at 3.7 µM 11% | [7]; at 11.0 µM 10% | [7]; at 33.0 µM -12% | [7]; at 100.0 µM 27% | [8]; at 1.2 µM -7% | [8]; at 3.7 µM 6% | [8]; at 11.0 µM 31% | [8]; at 33.0 µM 66% | [9]; [16] 31% | [9]; at 50.0 µM 45.1% | [10]; at 1.2 µM 22%
